The results in this text go back to ChEMBL document CHEMBL4513216, “Probing the Open Global Health Chemical Diversity Library for Multistage-Active Starting Points for Next-Generation Antimalarials” (ACS Infect Dis, 2020).

Hit rate of the full screen: of about 69,000 compounds, about 8,600 (12%) showed an effect of 50% or more. What follows is part of a selection rich in strong results, with near analogues and random picks from the rest.

In this experiment the test system is Plasmodium berghei. Briefly: Screen against P. berghei liver stage (PbLuc), transformed with Luciferase, at 10uM. It counts as functional, HepG2. As to conditions: tested at 10 uM.
For the compound `Cc1nn(C)c(C)c1CN(C)C(=O)c1cc(C(F)(F)F)n(C)n1`, the INHIBITION was 42.45%.

Take `CN(CCOc1ccc(Br)cc1)Cc1cscn1`: the INHIBITION is reported as -62.6%.

With `Cn1nccc1CN1CCOC(c2ccc(-c3cncnc3)cn2)C1` (centres undefined), the INHIBITION came out at 23.8%.

Regarding `CC(C)CNC(=O)c1nc2c(s1)CCN(C(=O)c1cccnc1)CC2`, the INHIBITION turned out to be -47.5%.

For the compound `Cc1cc(NC(=O)CN2CCc3cncnc3C2)on1`, the INHIBITION is 43.3%.

Take `Cc1cnn(CCNCc2c(C)nn(C)c2Cl)c1`: the INHIBITION is on record as 19.2%.

With `c1ncn(CC2CCCN(Cc3nnc(C4CC4)o3)C2)n1` (centres undefined), the INHIBITION was found to be -0.74%.

Consider `CCc1nc(C2CCCN2CCn2cncn2)no1` (centres undefined), for which the INHIBITION is recorded as 16.7%.

With `c1cnc2c(c1)cc([C@@H]1CCCO1)n2CCN1CCCCC1`, the INHIBITION is 38.8%.

In the case of `CC(=O)N1CCOC2(CCCN(Cc3ccc(Cl)c(C(F)(F)F)c3)C2)C1` (centres undefined), the INHIBITION is on record as 30.3%.

Take `Cc1cc(C(F)(F)F)nc(CCNc2nc(C)nc3c2cnn3C)n1`: the INHIBITION was determined as 15.3%.

With `Cc1ccsc1CN(C)Cc1ncccc1C(=O)O`, the INHIBITION turned out to be 68.3%.

For the compound `CC(C)C(Sc1nccn1C1CC1)C(=O)NCc1cccnc1` (centres undefined), the INHIBITION is on record as 0.411%.

`COCCc1noc(CN2C(=O)OC[C@@H]2C(C)C)n1`: the INHIBITION turned out to be 55.9%.

Consider `CCc1cccc(NC(=O)CCN2CC=C(c3cnn(C)c3)CC2)c1`, for which the INHIBITION is 0.348%.

On to `CCC(C)NC(=O)c1cc(Br)c2c(c1)OCCO2` (centres undefined), for which the INHIBITION was 23.5%.

`O=C(NC1CCCC1)C1Cc2nc(-c3ccsc3)sc2N1CC1CC1` (centres undefined): the INHIBITION was -2.35%.

As for `O=C(c1cc2cc(F)ccc2[nH]1)N1CCC(Nc2cccnn2)CC1`, the INHIBITION is 22.3%.

On to `Cc1ccc(CN2CCc3onc(COc4cccnc4)c3C2)s1`, for which the INHIBITION is on record as 27.6%.

Turning to `NC(=O)COc1cccc(Cn2cc(Br)cn2)c1`, the INHIBITION was found to be 27%.

In the case of `CN(CCN1CCOC1=O)CC(=O)Nc1ccc(Cl)c(Cl)c1`, the INHIBITION is recorded as 37.8%.

`CC(C)CCCC(C)NC(=O)c1ccc(OCC(N)=O)cc1` (centres undefined): the INHIBITION was 56.4%.

As to `Clc1ccccc1C1(c2ccnc(C3CC3)n2)CCNCC1`, the INHIBITION is given as 44.1%.

Turning to `CC(=O)N1CCC(c2cc(C(F)(F)F)n3ccnc3n2)CC1`, the INHIBITION came out at -22.6%.

With `c1cnc(NC2COC3(CCN(Cc4nccs4)CC3)C2)cn1` (centres undefined), the INHIBITION was determined as 42.7%.

`CCC(=O)N1CCC(NCc2cc(C(F)(F)F)ccc2Cl)C1` (centres undefined): the INHIBITION is reported as 42.6%.

Turning to `Oc1nc(N2CCCC2)nc2c1CCN(Cc1ccsc1)CC2`, the INHIBITION stood at 61.7%.

Take `CCN1CCN(C(=O)NCc2ccccc2Cn2cncn2)CC1`: the INHIBITION was 32.7%.

For `CC(C)COc1cncc(NCC(O)c2ccco2)n1` (centres undefined), the INHIBITION is given as 20.8%.
